Assay results taken from PubChem BioAssay (NCI).
About 83,000 compounds went through this panel and 20% of them were active in at least one assay; those are over-represented in the sample as a whole.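 Growth was measured after 48 h exposure to one concentration of compound in 96-well plates. Values under 10 count as active.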 A number with no mark means an inactive call. Active and inactive are the calls of the source.

System: HL-60(TB) leukemia
Assay: NCI-60 one-dose screen, 48 h (100 = growth as untreated, 0 = no growth, -100 = all killed)
Conditions: 10 µM unless noted

Row | SMILES | growth
1 | Cc1nn(-c2ccccc2)c2nc3nc4c(c(N)c3c(-c3ccc(Cl)cc3)c12)CCC4 | 102%
2 | COc1ccc(-c2cc(-c3ccc(Cl)cc3)c(C#N)c(=O)n2CCCCC(=O)NO)cc1 | 92.7%
3 | CC1(C)C(N)=Nc2cc(OCCCN3Cc4ccccc4C3)c(OCC3CC3)cc21 | 36.2%
4 | CN(Cc1cnc2nc(N)nc(N)c2n1)c1ccc(C(=O)NC(CCC(=O)O)C(=O)O)cc1Br (stereo not given) | 45.2%
5 | Cc1ccc(O)c(NC(=O)c2ccc(CNc3ccnc(C(F)(F)F)c3)cc2)c1 | 9.24% (active)
6 | C/C(=C\CCc1ccsc1)CC/C=C(\C)CCCN1CCC(CO)CC1 | -49.9% (active)
7 | Nc1nc(N)c2c(n1)NC(c1ccc(Cl)cc1)CC(c1cccc(Nc3ccncc3)c1)=N2 (stereo not given) | 39%
8 | CC(C)(C)CC(C)(C)Cc1ccc(OCCOCC[N+](C)(C)Cc2ccccc2)cc1 | -52.6% (active)
9 | CC[N+](C)(C)N | 103%
10 | COc1ccc(-c2cc(C(=O)Nc3nc4cc(C)c(C)cc4s3)nc3cc(-c4ccccc4)nn23)cc1OC | 98.2%
11 | CN(C)C(=O)Nc1nc2cc(Cl)c(Cl)cc2[nH]1 | -29.9% (active)
12 | Clc1ccc2c(NCCNc3nc(N4CCCC4)nc4ccccc34)ccnc2c1 | -70% (active)
13 | O=C1/C(=C/c2ccccc2[N+](=O)[O-])COc2ccc(O)cc21 | -8.06% (active)
14 | COc1cc(C2CC(=O)Nc3c2c(C)nn3-c2nc3ccccc3[nH]2)cc(OC)c1OC (stereo not given) | 108%
15 | O=C(Nc1ccc(F)cc1)ON=C1CCCCC1 | 86.8% [100 µM]
16 | O=C(C=C=Nc1ccccc1)C(=O)N=C=Cc1ccccc1 | -26% (active)
17 | CCOC(=O)c1cc(C(=O)c2ccc(OC)c(OC)c2)n2c1ccc1ccc3cccnc3c12 | 3.73% (active)
18 | Cn1c2c(cc(S(=O)(=O)c3ccccc3)c1=O)CCc1c-2cnn1-c1ccc(Cl)cc1 | 73.1%
19 | C=C1C(=O)O[C@H]2[C@H]1CC/C(COC(=O)/C=C\C(=O)NCc1ccc(Cn3c(=O)sn(CCI)c3=O)cc1)=C\CC[C@@]1(C)O[C@@H]21 | -34.7% (active)
20 | COc1ccc(-c2cc(=O)[nH]c3c(OC)c4ccccc4c(OC)c23)cc1 | -19.8% (active)

Row | SMILES | growth
21 | CCCCCCNC(=O)Oc1ccc(/C(=C(\C)c2ccccc2)c2ccc(OCCN3CCCCC3)cc2)cc1 | 31.1%
22 | CN(C)c1ncc(C#Cc2c(F)cccc2F)c2ccccc12 | 59.9%
23 | CNc1nc2ncn(C)c2c(=O)[nH]1 | 91.5%
24 | COc1ccc2c(c1)cn1c3ccc(O)cc3[nH]c(=O)c21 | -21.7% (active)
25 | COc1ccc2cc1Oc1ccc(cc1)C[C@H]1c3cc(c(OC)cc3CCN1C)Oc1c(OC)c(OC)cc3c1[C@H](C2)N(C)CC3 | 29.8%
26 | CN1CCN(c2c(F)cc(NC3=C(Cl)C(=O)c4ncccc4C3=O)cc2F)CC1 | -24.7% (active)
27 | CCCCCCCCn1cc(C2=C(c3coc4ccc(OC)cc34)C(=O)NC2=O)c2ccccc21 | 133%
28 | O=C(Nc1ccc2[nH]c3ccccc3c2c1)c1ccccc1Cl | 9.41% (active)
29 | Clc1cc(Cl)c(Cl)c(-c2nnc(SCc3ccncc3Br)o2)c1 | 88.8%
30 | Nc1[nH]nc2nc(-c3ccccc3)n3c4ccccc4nc3c12 | 97.5%
31 | CC(=O)N1N=C(c2cccc(Nc3ccncc3)c2)CC1c1ccc2c(c1)OCO2 (stereo not given) | 90.3%
32 | COc1cc(C(=O)/C=C/c2cc(-c3ccc4c(c3)OCO4)n[nH]2)cc(OC)c1OC | -16.6% (active)
33 | CCOC(=O)c1cnc2ccc(Cl)cc2c1NCCCN(C)C | -18.6% (active)
34 | CC[C@H](Nc1cc(C)nc(N)n1)c1nc2cccc(NCc3ccc(C(=O)NO)cc3)c2c(=O)n1-c1ccccc1 | 2.35% (active)
35 | Oc1c(I)cc(I)cc1CN(Cc1ccccn1)Cc1ccccn1 | 2.58% (active)
36 | c1ccc(C(CC2=NCCCN2)c2ccccc2)cc1 | 71%
37 | O=c1cn[nH]c2ccc(Br)cc12 | 85.5%
38 | Cc1ccsc1C(NC(=O)c1ccccc1)c1cc(Cl)c2cccnc2c1O (stereo not given) | 12.4%
39 | CCN(CC)Cc1cc(Nc2c3ccccc3nc3cc(Cl)ccc23)ccc1O | -37.5% (active)
40 | CS(=O)(=O)Nc1ccc(Nc2c3ccccc3nc3cc(Cl)ccc23)cc1 | -1.97% (active)
